Out of some 370,000 compounds screened, about 2,300 (0.62%) were called active. For the sample, actives were picked, then their nearest neighbours and some compounds at random. Values without a mark were called inactive.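 The calls were made as follows: active = inhibition above a per-campaign cutoff equal to the mean of compounds falling between control-based bounds plus 3 SD (cut at about 20% in these data); inactive = the rest.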

The target in the experiment is Disintegrin and metalloproteinase domain-containing protein 10 (Homo sapiens) (UniProt O14672). Kind of experiment: blockers of ADAM10 peptide cleavage – biochemical, QFRET, HTS, primary screen (AID 720582).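 Also: 0% = DMSO wells while the 100% control is not disclosed.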 Conditions: recombinant ADAM10, EDANS/DABCYL FRET peptide cleavage, 3 h; at 7 µM; hits give high values.
Chain of Disintegrin and metalloproteinase domain-containing protein 10 (Homo sapiens) (O14672 214-748 limits assumed): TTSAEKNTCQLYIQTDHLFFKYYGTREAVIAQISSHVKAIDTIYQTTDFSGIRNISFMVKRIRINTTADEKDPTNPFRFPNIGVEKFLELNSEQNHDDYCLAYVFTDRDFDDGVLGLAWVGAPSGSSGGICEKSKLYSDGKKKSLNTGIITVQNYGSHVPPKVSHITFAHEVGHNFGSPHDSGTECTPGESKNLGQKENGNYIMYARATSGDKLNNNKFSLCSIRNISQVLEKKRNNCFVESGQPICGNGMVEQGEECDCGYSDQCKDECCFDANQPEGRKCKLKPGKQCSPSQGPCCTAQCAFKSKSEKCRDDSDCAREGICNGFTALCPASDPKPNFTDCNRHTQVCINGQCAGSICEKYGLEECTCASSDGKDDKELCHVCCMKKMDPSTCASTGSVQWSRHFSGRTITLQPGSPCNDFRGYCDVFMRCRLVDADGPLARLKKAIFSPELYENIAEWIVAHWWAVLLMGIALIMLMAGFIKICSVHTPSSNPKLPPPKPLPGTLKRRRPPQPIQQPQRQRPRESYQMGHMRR
A word on the inhibition: it is the relative decrease from the control value, in per cent. As to `CC(C)(C)OC(=O)N1CCC(NC(=O)c2[nH]cnc2C(=O)N[C@@H](Cc2ccccc2)C(=O)OCc2ccccc2)CC1`, the inhibition is 26.5% (active). With `O=S(=O)(c1ccc(Br)cc1)c1nc(-c2ccccc2)oc1NCc1cccnc1` the figure was 4.12%. With `C=CCN1C(=O)[C@@H](CC(=O)NCCCOCCCC)[C@]2(C(=O)OCC)CCCCC/C=C/12` the figure was -1.99%. With `COCCCNC(=O)C[C@H]1C[C@@]2(C(=O)OC)C(=C[C@H](C(C)(C)C)O[C@@H]2C)N(Cc2ccc(Cl)cc2Cl)C1=O` the figure was 8.61%; with `COC(=O)C1NN=C(C(=O)c2ccc(Br)cc2)C1c1cccc(Br)c1` (stereo not given), 20% (active); with `CCCCCc1c(-c2cccc(Br)c2)ncn1CCc1ccccc1OC`, -0.06%.

In the case of `CC1=C(C(=O)N2CCOCC2)CC(CC(=O)NCc2cccs2)C(=O)N1CCCN1CCCC1=O` (stereo not given), the inhibition is -13.7%. With `COc1ccc(OCCCn2cccc2/C=C2/C(=N)N3OC(C)=CC3=NC2=O)cc1` the figure was 24.4% (active); with `Cc1ccc(CSc2nnc(SCC(=O)NN=Cc3cc(Br)ccc3F)s2)cc1`, -6.1%. For `CCOC(=O)Cn1c(SC)nc2sc3c(c2c1=O)CC(C)(C)OC3`, the inhibition is -52.7%. With `CCNC(=O)CN(c1ccc(C)cc1)S(=O)(=O)c1ccc(SC)cc1` the figure was 2.9%; with `Cc1c(C(C)c2ccccc2O)[nH]c2ccccc12` (stereo not given), 11.8%; with `Cc1c(C=O)c2ccccc2n1CCOc1ccccc1`, 10.4%. With `COc1ccc(N2CCN(CCNS(=O)(=O)c3ccc([N+](=O)[O-])cc3)CC2)cc1` the figure was 5.38%.

As to `C[C@@]12C(=O)N(c3cccc(Br)c3)C(=O)N1[C@H](c1ccc(Cl)cc1)[C@@H]1C(=O)N(C3CCCCC3)C(=O)[C@@H]12`, the inhibition is 31.7% (active). For `CCCC(O)(CCC)C(=O)NN(C(=O)CCl)c1cccc(C)c1`, the inhibition was -8.56%. As for `CCCC(=O)Nc1ccc(C(=O)NCCCn2ccnc2)cc1`, the inhibition is -4.06%. The value for `CCOc1ccc(Br)cc1S(=O)(=O)Nc1cccc(S(=O)(=O)N(CC)CC)c1` was 0.81%. With `COC(=O)[C@@]12CCCCC=C1N(CCc1ccc(Cl)cc1)C(=O)[C@H]2CC(=O)NCc1ccc(OC)c(OC)c1` the figure was 5.19%. The value for `C=CC[C@H](CC(=O)N(CCO)Cc1ccccc1)C(=O)N[C@@H](COC(=O)[C@@H](CC=C)Cc1ccc(F)cc1)Cc1ccccc1` was 28% (active); that for `O=C(CNCc1ccc(F)cc1)Nc1ccccc1-c1ccccc1` was 4.85%; that for `CC(=O)OC12CCCN(C1)/C(=C/c1ccncc1)C2` (stereo not given) was -16.8%.

As to `O=S(=O)(c1ccccc1)c1nc(-c2ccccc2F)oc1NCc1cccnc1`, the inhibition is 12.6%. With `CCOC(=O)[C@]12CCCC3=C1N(CCC3)C(=O)[C@@H](CC(=O)NCc1cccs1)C2` the figure was -1.3%; with `Cc1ccc(S(=O)(=O)N2C[C@]3(O)C[C@@H]4C(=O)N(c5ccccc5)C(=O)[C@@H]4C[C@]3(OC(=O)NC3CC3)C2)cc1`, -2.91%.

As for `C=CCC[C@@H](Cc1ccc(F)cc1)C(=O)OC[C@H](Cc1c[nH]c2ccccc12)NC(=O)[C@@H](CC=C)CC(=O)N(CCO)Cc1ccccc1`, the inhibition was 41.8% (active). With `Cc1cnc(C(=O)OCC(=O)NCCCc2ccccc2)cn1` the figure was -1.14%; with `COc1ccc(NS(=O)(=O)c2ccc(N3CCOCC3)c(NC(=O)c3ccccc3Br)c2)cc1`, 6.43%; with `C[C@H](C(=O)N(C)c1ccccc1)[C@@H](O)c1ccc(Cl)cc1`, 2.56%.

Turning to `O=C(CSc1nc2c(c(=O)[nH]1)CCCC2)N1CCCCC1`, the inhibition is 3.78%.

Take `O=S1(=O)c2ccc(N3CCN(Cc4ccccc4F)CC3)cc2Oc2ccccc2CN1Cc1cn(Cc2ccc(Cl)cc2)nn1`: the inhibition was 7.21%. `COc1ccc(C(C(=O)NC2CCCCC2)N(C(=O)CCl)c2ccccc2Cl)cc1` (stereo not given): the inhibition is -8.69%.

Take `CCCSc1nc(NCc2ccco2)c2c3c(sc2n1)COC(C)(CC)C3` (stereo not given): the inhibition was -57.9%.

Turning to `S=c1[nH]cc(-c2ccc(Cl)cc2)n1-c1ccccc1`, the inhibition is 22.5% (active). The value for `Cc1ccc(S(=O)(=O)N2CCN(C(=O)COC(=O)CNC(=O)c3ccc(C(C)(C)C)cc3)CC2)c(C)c1` was -0.12%; that for `O=C(CSc1nc2ccccc2n1Cc1ccccc1)NNC(=S)Nc1ccccc1` was 12.5%; that for `CCN(CC)c1ccc(/C=N/NC(=O)CNC(=O)c2cccs2)cc1` was -246%.

For the molecule `Cc1ccc(N2C(=O)N3[C@@H]4c5ccccc5OC[C@@H]4[C@@H](c4ccccc4)[C@@]3(C)C2=O)cc1`, the inhibition was 20.3% (active). With `N#Cc1nc(COc2ccc(Cl)cc2)oc1N1CCCC1` the figure was 1.11%; with `CCC(=O)c1c(CC)c2n3c1=CC[C@H]3CC(Br)C=2` (stereo not given in full), -7.64%.

For the molecule `O=C(COC(=O)COc1ccccc1F)Nc1cccc(S(=O)(=O)N2CCCCC2)c1`, the inhibition was -11.9%.

For the molecule `COC(=O)C1CN(Cc2ccc(F)cc2)CCS(=O)(=O)N1Cc1ccc(Cl)cc1` (stereo not given), the inhibition is -0.23%.

Regarding `Cc1cc(C(=O)NNC(=S)NC(C)c2ccccc2)cs1` (stereo not given), the inhibition is 9.44%. Turning to `O=C(CSc1nnc(-c2ccccn2)n1-c1ccccc1)Nc1ccc2cn[nH]c2c1`, the inhibition is 1.78%. As to `NC(=O)c1ccccc1N(Cc1ccccc1)S(=O)(=O)c1ccccc1`, the inhibition was 14.4%. The value for `CCOC(=O)[C@]12CCCC=C1N(CCCOC)C(=O)[C@@H]2CC(=O)N1CCOCC1` was -0.44%; that for `O=C1CC[C@@H](COc2ccc3[nH]cc(-c4ccccc4)c3c2-c2ccccc2)N1` was -16.4%; that for `O=C(CSc1nc2ccccc2s1)N=Nc1c(O)[nH]c2ccccc12` was 7.8%. The value for `COc1cccc(C2CC(c3ccccc3)=NN2S(=O)(=O)c2ccccc2)c1OC` (stereo not given) was 29.9% (active); that for `CCCCOCCCNC(=O)C[C@H]1C[C@@]2(C(=O)OC)C(=C[C@H](COCc3ccccc3)O[C@@H]2C)N(Cc2cccc3ccccc23)C1=O` was 11.9%; that for `COC(=O)c1ccccc1-n1cc(COC(=O)NCCc2ccccc2)nn1` was -5.72%. As to `CCOC(=O)[C@]12CCCC3=C1N(CCC3)C(=O)[C@@H](CC(=O)NCC13CC4CC(CC(C4)C1)C3)C2`, the inhibition was 3.03%. As to `CCOC(=O)c1csc(NC(=O)C2CCCN(S(=O)(=O)c3ccc(Cl)s3)C2)n1` (stereo not given), the inhibition is 10%. With `CCC(C)(C)c1ccc(Oc2ccc(NC(=O)COC(=O)C3=COCCO3)cc2)cc1` the figure was 35.7% (active). With `COC(=O)[C@@]12C[C@@H](CC(=O)NCCCCc3ccccc3)C(=O)N(Cc3ccccc3)C1=CCC(C)(C)C2` the figure was 14.6%. With `COC(=O)C1CN(CCc2ccccc2)CCS(=O)(=O)N1Cc1ccc(F)cc1` (stereo not given) the figure was -11.1%.

Turning to `CSc1ccccc1NC(=O)Cc1ccc(Br)cc1`, the inhibition is 2.92%.

Regarding `CC(C)CNc1cccc2c1S(=O)(=O)N(Cc1cn(Cc3ccccc3C(F)(F)F)nn1)Cc1ccccc1O2`, the inhibition was -26.5%. The value for `COc1ccc(CN2C(=O)N3Cc4cc(OC)ccc4C3CS2(=O)=O)cc1` (stereo not given) was 2.06%. The value for `O=[N+]([O-])c1cccc(S(=O)(=O)N2CCCCCC2)c1` was -4.84%. `Cc1ccccc1-n1c(SCC(=O)Nc2cccc3ccccc23)nc(O)cc1=O`: the inhibition was 27% (active).

As for `C[C@@H](NC(=O)c1nc[nH]c1C(=O)N1CCN(C(=O)OC(C)(C)C)CC1)c1ccccc1`, the inhibition was -5.64%. The value for `COc1cc(/C=C/C(=O)n2cnc3ccccc32)cc(OC)c1OC` was -59.7%; that for `CC(C)(C)c1ccc(C(=O)Nc2cc(Cl)c(Br)cc2C(=O)O)cc1` was 19.8% (active); that for `C=CCOC/C=C/C#CCN(CC=C)Cc1ccc(OC)cc1OC` was -0.01%. The value for `C[C@H]1[C@H](NC(=O)c2cccc(N(C)C)c2)CC[C@@]23CCCN2C(=O)CCC[C@@H]13` was -106%. In the case of `Cc1ccc(NC(=S)NNC(=O)CSc2nnc(SCc3ccccc3Cl)s2)cc1`, the inhibition is 17.8%. In the case of `Cc1ccc(NC(=O)COC(=O)CNC(=O)c2ccc(Cl)cc2Cl)cc1S(=O)(=O)N1CCOCC1`, the inhibition is 7.22%.

Regarding `CCOc1ccc(Br)cc1S(=O)(=O)Nc1ccc(S(=O)(=O)Nc2cc(C)on2)cc1`, the inhibition was -5.64%. With `CC(=O)N1CCc2cc(S(=O)(=O)NCCC(=O)N3CCCC3)ccc21`, the inhibition was -14%. The value for `CC1(C)C=Cc2c(ccc3c2OC[C@@H](c2ccc(O)cc2O)C3)O1` was 26.4% (active); that for `COc1ccc(-c2cc(-c3nnc(SCC(=O)Nc4cccc5ccccc45)n3N)[nH]n2)cc1` was -7.36%. For the molecule `CCOc1ccccc1-c1cc(C(=O)N/N=C(\C)c2cccnc2)c2ccccc2n1`, the inhibition is 0.58%. With `COc1ccc(N2CCN(CCNS(=O)(=O)c3ccc(Cl)s3)CC2)cc1` the figure was 0.29%.

For `Cc1ccc(OCC(=O)Nc2ccc(C(=O)O)cc2NC(=O)COc2ccc(C)c(C)c2)cc1C`, the inhibition is -2.89%.

Consider `N#Cc1ccccc1OC[C@@H](O)CN1CCC(C(O)(c2ccccc2)c2ccccc2)CC1`, for which the inhibition was -0.66%. With `O=C(N1CCOCC1)N1CC[C@H]2[C@H](CCCN2Cc2ccc(F)cc2)C1` the figure was -0.66%; with `O=C1[C@H]2[C@@H](c3ccc(F)cc3)N3C(=O)N(c4ccc(C(F)(F)F)cc4)C(=O)[C@@]3(Cc3ccccc3)[C@H]2C(=O)N1C1CCCCC1`, 22.2% (active); with `COC(=O)C1CN(Cc2cn(Cc3ccc(F)cc3)nn2)CCS(=O)(=O)N1Cc1ccc(Cl)cc1` (stereo not given), 2.41%. With `COc1ccc([C@H]2CC(=O)C=C(c3ccc(OC(F)(F)F)cc3)C2)cc1OC`, the inhibition was 21% (active). The value for `CCOC(=O)C1CCN(C(=O)C(C)(C)NC(=O)Nc2ccc(F)c(F)c2)CC1` was 6.44%; that for `C=CCN1C(=O)[C@@H](CC(=O)NCC2CCCCC2)[C@]2(C(=O)OC)CCCCC=C12` was 5.05%; that for `COc1cccc(CNC(=O)CCC2CCCN(Cc3ccc(OC(F)F)cc3)C2)c1` (stereo not given) was -2.49%. With `O=C(CCCCCN1C(=O)C2C3C=CC(C3)C2C1=O)Nc1ccccn1` (stereo not given) the figure was 2.11%.

Regarding `c1ccc2c(CCN3CCNC[C@H]3Cc3cccc4ccccc34)cccc2c1`, the inhibition was 79% (active).
